In PubChem BioAssay (NCATS):
Values without a mark were called inactive. Results filed as inconclusive are left out. Active and inactive are the calls of the source. Calls follow the shape of the dose curve; as a rule, active = well fitted curve in the direction sought with a large enough effect; inconclusive = small, poorly fitted or top-dose-only effect, or another doubt; inactive = no such curve, though single readings can be large; an effect the other way counts as inactive or inconclusive.

Test system: not listed separately
Test: NS1 protein of Zika virus - qHTS assay to identify small molecule inhibitors in human HEK 293 cells (AID 1347053); also: nearly all actives have a fitted effect of over 55% in size; also: potency is read from the fitted curve at half-maximal effect;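 as to activity change, negative = inhibition: plate controls were infected untreated cells for no effect and uninfected cells for full effect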
Conditions: HEK293 ZIKV MR766 infection, NS1 TR-FRET, 24 h; series mostly up to 46.1 µM; activity change, negative = inhibition: at the top concentration
Procedure, shortened: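 HEK 293 cells pretreated with compound for 1 h, then infected with ZIKV MR766 (MOI 0.5) for 24 h at 37 C. NS1 detected by TR-FRET with two anti-NS1 antibodies; normalized to uninfected (0%) and infected (100%) wells.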

| Compound | activity change, negative = inhibition | Potency |
| --- | --- | --- |
| CCN1CCN(C(=O)N[C@H](C(=O)N[C@@H]2C(=O)N3C(C(=O)O)=C(CSc4nnnn4C)CS[C@@H]23)c2ccc(O)cc2)C(=O)C1=O | -6.44% [at 15.3 µM] |  |
| COc1cc2ncnc(Nc3cccc(Br)c3)c2cc1OC | 1.17% |  |
| CCOC(=O)N1CCN([N+]([O-])=NOc2ccc([N+](=O)[O-])cc2[N+](=O)[O-])CC1 | 0.137% |  |
| CNC(=O)Nc1ccc(-c2nc(N3CC4CCC(C3)O4)c3cnn(C4CCC5(CC4)OCCO5)c3n2)cc1 |  | 16.6 µM (active) |
| COc1cc(C)c(C=CC(C)=CC=CC(C)=CC(=O)O)c(C)c1C | 13.5% |  |
| NC1=N[C@H]2[C@H](CS[C@H]2CCCCC(=O)O)N1 | 2.47% [at 20.1 µM] |  |

Biological target: Parathyroid hormone/parathyroid hormone-related peptide receptor (Homo sapiens) (UniProt Q03431)
Test: qHTS for PTHR1 Agonists: Optimization Screen against the NCGC LOPAC library (AID 1347079);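 also: GloSensor cAMP luminescence in HEK-293 GP2 cells expressing human PTHR1 with IBMX; 0% is about no effect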
Conditions: HEK293 GP2 PTHR1 GloSensor cAMP luminescence, 1 h; series mostly up to 57.1 µM; activation: at the top concentration
Procedure, shortened: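 Compounds were tested across a qHTS titration. PTHR1-expressing GP2 cells report cAMP rises via GloSensor luminescence after 1 hr compound exposure at 37C with IBMX present.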

Chain of Parathyroid hormone/parathyroid hormone-related peptide receptor (Homo sapiens) (Q03431 whole entry, looked up): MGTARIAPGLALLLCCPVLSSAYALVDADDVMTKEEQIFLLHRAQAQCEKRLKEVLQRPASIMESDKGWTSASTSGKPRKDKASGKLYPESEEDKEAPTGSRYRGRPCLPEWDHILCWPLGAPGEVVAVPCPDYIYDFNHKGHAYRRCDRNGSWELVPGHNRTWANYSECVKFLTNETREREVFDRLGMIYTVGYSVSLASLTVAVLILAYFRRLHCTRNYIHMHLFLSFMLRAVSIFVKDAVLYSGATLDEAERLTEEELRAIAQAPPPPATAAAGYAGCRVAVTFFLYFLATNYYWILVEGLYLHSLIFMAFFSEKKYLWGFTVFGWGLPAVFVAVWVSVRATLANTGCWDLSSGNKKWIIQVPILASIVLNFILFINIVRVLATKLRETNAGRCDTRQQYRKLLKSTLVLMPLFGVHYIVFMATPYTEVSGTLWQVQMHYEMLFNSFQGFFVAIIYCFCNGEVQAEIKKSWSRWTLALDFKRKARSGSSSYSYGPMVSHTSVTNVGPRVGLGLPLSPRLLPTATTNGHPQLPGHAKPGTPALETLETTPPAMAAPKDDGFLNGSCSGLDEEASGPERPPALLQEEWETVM

| Compound | activation [%] |
| --- | --- |
| O=c1[nH]c(=O)n([C@H]2C[C@@H](O)[C@@H](CO)O2)cc1C=CBr | 16.4 |
| COc1ccc2cc([S+]([O-])Cc3ncc(C)c(OC)c3C)nc2c1 | -5.15 |
| CN[C@H](CC(C)C)C(=O)N[C@H]1C(=O)N[C@@H](CC(N)=O)C(=O)N[C@@H]2C(=O)N[C@H]3C(=O)N[C@H](C(=O)N[C@H](C(=O)O)c4cc(O)cc(O)c4-c4cc3ccc4O)[C@H](O)c3ccc(c(Cl)c3)Oc3cc2cc(c3O[C@@H]2O[C@H](CO)[C@@H](O)[C@H](O)[C@@H]2O[C@H]2C[C@](C)(N)[C@H](O)[C@H](C)O2)Oc2ccc(cc2Cl)[C@H]1O | 0.393 |

Test system: not listed separately
Test: qHTS of pediatric cancer cell lines to identify multiple opportunities for drug repurposing: Primary screen for TC32 cells (AID 1347089); also: nearly all actives have a fitted effect of over 60% in size; also: potency is read from the fitted curve at half-maximal effect; as to activity change, negative = cytotoxic: % is scaled to controls: 0 for no effect and ±100 for the full control effect
Conditions: TC32 Ewing sarcoma viability, CellTiter-Glo luminescence, 48 h; series mostly up to 45.8 µM; activity change, negative = cytotoxic: at the top concentration
Procedure, shortened: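 In the primary qHTS, MIPE compounds were tested at 11 concentrations (0.78 nM to 46 µM) and NPC compounds at 8 (0.59 nM to 46 µM) on TC32 cells for 48 h. CellTiter-Glo luminescence gave viability.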

| Compound | activity change, negative = cytotoxic | Potency |
| --- | --- | --- |
| CC(=O)C1=C(O)C=C2Oc3c(C(C)=O)c(O)c(C)c(O)c3C2(C)C1=O (stereo not drawn) | 14.1% |  |
| CCCCCCCCCCCCCCCC(=O)OC[C@@H](NC(=O)C(Cl)Cl)[C@H](O)c1ccc([N+](=O)[O-])cc1 | 13.6% |  |
| O=C(O)C=Cc1ccc(Cn2ccnc2)cc1 | 13.5% |  |
| O=c1[nH]c(=O)n([C@H]2C[C@@H](O)[C@@H](CO)O2)cc1C=CBr | 4.41% |  |
| CC1(C)[C@H](O[C@H]2O[C@H](C(=O)O)[C@@H](O)[C@H](O)[C@H]2O[C@@H]2O[C@H](C(=O)O)[C@@H](O)[C@H](O)[C@H]2O)CC[C@@]2(C)[C@H]1CC[C@]1(C)[C@H]2C(=O)C=C2[C@H]3C[C@@](C)(C(=O)O)CC[C@]3(C)CC[C@]21C | 10.6% |  |
| CCCNS(=O)(=O)Nc1ncnc(OCCOc2ncc(Br)cn2)c1-c1ccc(Br)cc1 | 8.47% |  |
| C=Cc1c(C)c2cc3nc(cc4[nH]c(cc5nc(cc1[nH]2)C(C)=C5CCC(=O)O)c(CCC(=O)OC)c4C)[C@@]1(C)C3=CC=C(C(=O)OC)[C@H]1C(=O)OC |  | 5.87 µM (active) |
| CCNC(=O)Nc1ccc(-c2nc3c(c(N4CCOC[C@H]4C)n2)CCN(C2COC2)C3)cc1 |  | 3.3 µM (active) |
| COC(=O)[C@@H]1CC2=CC(=O)CC[C@]2(C)[C@@]23O[C@@H]2C[C@@]2(C)[C@H](CC[C@@]24CCC(=O)O4)[C@@H]13 | 2.39% |  |
| COc1ccc2cc([S+]([O-])Cc3ncc(C)c(OC)c3C)nc2c1 | -5.25% |  |
| C[N+]1(C)[C@@H]2C[C@@H](OC(=O)C(O)(c3cccs3)c3cccs3)C[C@H]1[C@@H]1O[C@@H]12 | 11.2% |  |
| CC(=O)O[C@H]1C[C@@H]2CC[C@H]3[C@H]4C[C@H]([N+]5(C)CCCCC5)[C@@H](OC(C)=O)[C@@]4(C)CC[C@@H]3[C@@]2(C)C[C@H]1[N+]1(C)CCCCC1 | 6.41% |  |
| CN[C@H](CC(C)C)C(=O)N[C@H]1C(=O)N[C@@H](CC(N)=O)C(=O)N[C@@H]2C(=O)N[C@H]3C(=O)N[C@H](C(=O)N[C@H](C(=O)O)c4cc(O)cc(O)c4-c4cc3ccc4O)[C@H](O)c3ccc(c(Cl)c3)Oc3cc2cc(c3O[C@@H]2O[C@H](CO)[C@@H](O)[C@H](O)[C@@H]2O[C@H]2C[C@](C)(N)[C@H](O)[C@H](C)O2)Oc2ccc(cc2Cl)[C@H]1O | 7.83% |  |
| CCN1CCN(C(=O)N[C@H](C(=O)N[C@@H]2C(=O)N3C(C(=O)O)=C(CSc4nnnn4C)CS[C@@H]23)c2ccc(O)cc2)C(=O)C1=O | 13.6% [at 9.17 µM] |  |
| COc1cc2ncnc(Nc3cccc(Br)c3)c2cc1OC | -1.92% |  |
| CCOC(=O)N1CCN([N+]([O-])=NOc2ccc([N+](=O)[O-])cc2[N+](=O)[O-])CC1 | 6.42% |  |
| COc1cc(C)c(Sc2cnc(NC(=O)c3ccc(CNC(C)C(C)(C)C)cc3)s2)cc1C(=O)N1CCN(C(C)=O)CC1 (stereo not drawn) |  | 20.8 µM (active) |
| CNC(=O)Nc1ccc(-c2nc(N3CC4CCC(C3)O4)c3cnn(C4CCC5(CC4)OCCO5)c3n2)cc1 |  | 0.0262 µM (active) |
| COc1cc(C)c(C=CC(C)=CC=CC(C)=CC(=O)O)c(C)c1C | 0.521% |  |
| NC1=N[C@H]2[C@H](CS[C@H]2CCCCC(=O)O)N1 | 14.8% [at 16 µM] |  |

Test system: not listed separately
Test: qHTS of pediatric cancer cell lines to identify multiple opportunities for drug repurposing: Primary screen for DAOY cells (AID 1347090); also: nearly all actives have a fitted effect of over 55% in size; also: potency is read from the fitted curve at half-maximal effect;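 as to activity change, negative = cytotoxic: plate controls were DMSO for no effect and bortezomib for full effect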
Conditions: DAOY medulloblastoma viability, CellTiter-Glo luminescence, 48 h; series mostly up to 46 µM; activity change, negative = cytotoxic: at the top concentration
Procedure, shortened: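 Viability measured as metabolically active cells via CellTiter-Glo luminescence following 48 hours of compound exposure, 11-point dilutions in confirmatory testing. 500-1,000 cells/well plated 5 hours before dosing; controls were DMSO and 2.3 µM bortezomib.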

| Compound | activity change, negative = cytotoxic | Potency |
| --- | --- | --- |
| CC(=O)C1=C(O)C=C2Oc3c(C(C)=O)c(O)c(C)c(O)c3C2(C)C1=O (stereo not drawn) | -4.81% |  |
| CCCCCCCCCCCCCCCC(=O)OC[C@@H](NC(=O)C(Cl)Cl)[C@H](O)c1ccc([N+](=O)[O-])cc1 | 9.17% |  |
| O=c1[nH]c(=O)n([C@H]2C[C@@H](O)[C@@H](CO)O2)cc1C=CBr | 5.16% |  |
| CC(=O)O[C@]1(C(C)=O)CC[C@H]2[C@@H]3C=C(C)C4=CC(=O)CC[C@]4(C)[C@@H]3CC[C@@]21C |  | 7.43 µM (active) |
| CC1(C)[C@H](O[C@H]2O[C@H](C(=O)O)[C@@H](O)[C@H](O)[C@H]2O[C@@H]2O[C@H](C(=O)O)[C@@H](O)[C@H](O)[C@H]2O)CC[C@@]2(C)[C@H]1CC[C@]1(C)[C@H]2C(=O)C=C2[C@H]3C[C@@](C)(C(=O)O)CC[C@]3(C)CC[C@]21C | 6.15% |  |
| CCCNS(=O)(=O)Nc1ncnc(OCCOc2ncc(Br)cn2)c1-c1ccc(Br)cc1 | -7.83% |  |
| CS(=O)(=O)N1CCc2c(-c3cnc(N)nc3)nc(N3CCOCC3)nc21 |  | 0.469 µM (active) |
| C=Cc1c(C)c2cc3nc(cc4[nH]c(cc5nc(cc1[nH]2)C(C)=C5CCC(=O)O)c(CCC(=O)OC)c4C)[C@@]1(C)C3=CC=C(C(=O)OC)[C@H]1C(=O)OC |  | 0.187 µM (active) |
| CCc1ccc(C(=O)Nc2cc(CN3CCN(C)CC3)cc(C(F)(F)F)c2)cc1C#Cc1cnc2ccnn2c1 |  | 23.5 µM (active) |
| COC(=O)[C@@H]1CC2=CC(=O)CC[C@]2(C)[C@@]23O[C@@H]2C[C@@]2(C)[C@H](CC[C@@]24CCC(=O)O4)[C@@H]13 | 10.7% |  |
| COc1ccc2cc([S+]([O-])Cc3ncc(C)c(OC)c3C)nc2c1 | -9.73% |  |
| C[N+]1(C)[C@@H]2C[C@@H](OC(=O)C(O)(c3cccs3)c3cccs3)C[C@H]1[C@@H]1O[C@@H]12 | 8.83% |  |
| CC(=O)O[C@H]1C[C@@H]2CC[C@H]3[C@H]4C[C@H]([N+]5(C)CCCCC5)[C@@H](OC(C)=O)[C@@]4(C)CC[C@@H]3[C@@]2(C)C[C@H]1[N+]1(C)CCCCC1 | 5.5% |  |
| CN[C@H](CC(C)C)C(=O)N[C@H]1C(=O)N[C@@H](CC(N)=O)C(=O)N[C@@H]2C(=O)N[C@H]3C(=O)N[C@H](C(=O)N[C@H](C(=O)O)c4cc(O)cc(O)c4-c4cc3ccc4O)[C@H](O)c3ccc(c(Cl)c3)Oc3cc2cc(c3O[C@@H]2O[C@H](CO)[C@@H](O)[C@H](O)[C@@H]2O[C@H]2C[C@](C)(N)[C@H](O)[C@H](C)O2)Oc2ccc(cc2Cl)[C@H]1O | 1.76% |  |
| CCN1CCN(C(=O)N[C@H](C(=O)N[C@@H]2C(=O)N3C(C(=O)O)=C(CSc4nnnn4C)CS[C@@H]23)c2ccc(O)cc2)C(=O)C1=O | 8.24% [at 9.22 µM] |  |
| CCOC(=O)N1CCN([N+]([O-])=NOc2ccc([N+](=O)[O-])cc2[N+](=O)[O-])CC1 |  | 18.7 µM (active) |
| COc1cc(C)c(Sc2cnc(NC(=O)c3ccc(CNC(C)C(C)(C)C)cc3)s2)cc1C(=O)N1CCN(C(C)=O)CC1 (stereo not drawn) |  | 18.7 µM (active) |
| CNC(=O)Nc1ccc(-c2nc(N3CC4CCC(C3)O4)c3cnn(C4CCC5(CC4)OCCO5)c3n2)cc1 |  | 0.0296 µM (active) |
| NC1=N[C@H]2[C@H](CS[C@H]2CCCCC(=O)O)N1 | 8.29% [at 16.1 µM] |  |
